Rows were chosen to be rich in hits. Some 2.4% of all compounds tested hit in one or more screens of this group.
FEN1 inh: human FEN1 inhibition. actives 0.35% (n = 390,000). Potency, µM (titrated, usually from 114 µM), hits mostly inhibitors. P39748. Recombinant FEN1 flap cleavage, fluorescence, 15 min; note: nearly all actives have a fitted effect of over 65% in size
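Enzyme 10 nM, 15 min RT preincubation with compound; start with substrate 50 nM final; reads at 0 and 15 min; qHTS titration, four-parameter Hill fit.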
Pol kappa inh: inhibitors of human DNA polymerase kappa; Q9UBT6; purified Pol kappa, fluorescent DNA synthesis assay, 10 min; Potency, µM (series often up to 107 µM), usual class: inhibitors; actives 0.53% (n = 400,000)
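Here, compound and 10 nM enzyme are combined for 15 min at room temperature; adding 50 nM substrate (final) starts DNA synthesis, tracked by fluorescence at 0 and 10 min against buffer-only wells.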
Pol iota inh: inhibitors of human DNA polymerase iota. Potency, µM (highest dose often 115 µM), most hits filed as inhibitors. Q9UNA4. actives 1% (n = 390,000). Pol iota fluorescent replication assay, 10 min
Target sequence (Q9UNA4 whole entry, looked up): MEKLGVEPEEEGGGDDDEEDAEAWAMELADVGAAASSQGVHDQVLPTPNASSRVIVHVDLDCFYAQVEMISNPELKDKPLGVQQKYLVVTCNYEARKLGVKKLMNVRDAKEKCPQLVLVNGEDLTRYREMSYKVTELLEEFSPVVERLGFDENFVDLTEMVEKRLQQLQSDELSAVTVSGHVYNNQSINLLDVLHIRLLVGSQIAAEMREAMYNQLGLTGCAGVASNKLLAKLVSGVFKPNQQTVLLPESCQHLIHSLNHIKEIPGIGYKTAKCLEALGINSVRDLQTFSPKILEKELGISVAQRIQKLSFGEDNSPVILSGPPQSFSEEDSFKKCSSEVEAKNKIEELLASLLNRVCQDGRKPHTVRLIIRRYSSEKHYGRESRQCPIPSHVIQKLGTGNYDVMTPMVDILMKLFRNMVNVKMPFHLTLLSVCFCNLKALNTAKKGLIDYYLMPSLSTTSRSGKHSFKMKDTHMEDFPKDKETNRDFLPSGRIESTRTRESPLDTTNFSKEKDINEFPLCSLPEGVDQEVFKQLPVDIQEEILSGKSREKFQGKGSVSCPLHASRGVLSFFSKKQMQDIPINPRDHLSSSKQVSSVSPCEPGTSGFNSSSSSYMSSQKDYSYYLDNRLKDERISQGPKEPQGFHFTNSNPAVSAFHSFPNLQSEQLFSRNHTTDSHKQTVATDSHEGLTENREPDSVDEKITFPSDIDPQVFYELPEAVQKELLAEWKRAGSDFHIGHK
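Pol iota at 10 nM preincubated 15 min with compounds at room temperature; reaction started with fluorescent substrate, 50 nM final. Fluorescence read kinetically at 0 and 10 min; buffer-only wells as negative control.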
WRN inhibitor: WRN helicase (human) inhibition | actives 0.46% (n = 360,000) | AID 651768 | WRN helicase unwinding, fluorescent forked duplex, kinetic | Potency, µM (highest dose often 114 µM), most hits filed as inhibitors; note: nearly all actives have a fitted effect of over 55% in size
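WRN at 20 nM final preincubated with compound 15 min at room temperature; reaction started with 100 nM fluorophore/quencher forked duplex oligonucleotide and 2 mM ATP final. Unwinding followed kinetically by red fluorescence (ex 525, em 598 nm).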
Pol eta inh: blocks human DNA polymerase eta activity; actives 1.2% (n = 390,000); recombinant Pol eta, fluorescent DNA replication assay; AID 588591; Potency, µM (doses to about 114 µM), hits mostly inhibitors; Q9Y253
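Fluorescent replication assay: 50 nM final substrate added after a 15 min room-temperature compound preincubation with 10 nM enzyme. Signal taken at 0 min and again at 10 min.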
POLB inh: inhibitors of human DNA polymerase beta | P06746 | Pol beta primer extension/strand displacement, fluorescence kinetic | Potency, µM (series often up to 114 µM), usual class: inhibitors | actives 1.3% (n = 340,000)
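Enzyme-only controls used 10 nM Pol beta; buffer lacking enzyme served as negative control. Compound preincubated 15 min, then 50 nM substrate added; 0 and 10 min reads at room temperature.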
Each line names hits and unclear results; the compound was inactive in the other large screens; ! = not confirmed by another sample. Calls come from the whole dose curve; as a rule, active = well fitted curve in the direction sought with a large enough effect; inconclusive = small, poorly fitted or top-dose-only effect, or another doubt; inactive = no such curve, though single readings can be large; an effect the other way counts as inactive or inconclusive.

Cc1ccc(CN2CCN(C3CCNCC3)C(=O)C2=O)cc1	none (no result: WRN inhibitor)
Cc1ccc(C)c(SCC(=O)OC/C(O)=C(\C#N)c2nc3ccccc3[nH]2)c1	Pol iota inh inconclusive, Pol eta inh 45µM, POLB inh inconclusive
COc1ccc(CCNC(=O)c2cc(Nc3ccccc3)nc3ccccc23)cc1OC	Pol iota inh 79.4µM (no result: WRN inhibitor)
COc1cc(/C=C2/C(=O)NN(c3ccccc3)C2=O)cc(Br)c1O	none
COc1ccc(NC(=O)c2cc(-c3ccc(C)o3)nc3ccccc23)cc1OC	Pol kappa inh inconclusive, Pol iota inh inconclusive, Pol eta inh inconclusive, POLB inh 35.5µM
COc1ccc(C(CC(=O)N2CCN(c3ccccc3)CC2)c2c(OC)cc(OC)c3c(-c4ccccc4)cc(=O)oc23)cc1 (stereo not given)	POLB inh 8.91µM (no result: FEN1 inh, Pol kappa inh, Pol iota inh, WRN inhibitor, Pol eta inh)
Cc1nc2sc3c(O)cc(=O)[nH]c3c2c(C)c1C	none
Cc1cc(C)cc(NS(=O)(=O)c2ccc3[nH]cc(C(=O)N4CCCC4)c(=O)c3c2)c1	none (no result: WRN inhibitor)
O=C(O)/C(CC(=O)c1ccc(Cl)cc1)=N/Nc1ccc([N+](=O)[O-])cc1[N+](=O)[O-]	Pol kappa inh inconclusive, Pol iota inh inconclusive, Pol eta inh 89.1µM, POLB inh inconclusive
Cc1nnc(N/N=C/c2ccco2)n1N	Pol iota inh 10µM
COc1ccc(NC(=O)CN2CCCN(S(=O)(=O)c3ccc(Br)cc3)CC2)c(OC)c1	none (no result: WRN inhibitor)
Cc1cc(NS(=O)(=O)c2ccc(NC(=O)c3ccc(Br)o3)cc2)nc(C)n1	Pol iota inh inconclusive, Pol eta inh 39.8µM, POLB inh inconclusive
Cc1c(OCC(N)=O)ccc2c(-c3ccccc3)cc(=O)oc12	FEN1 inh inconclusive, WRN inhibitor 50.1µM, Pol eta inh inconclusive
CCOC(=O)c1cc(-c2ccc(OC)cc2)n(CCC(=O)Nc2nc3ccc(OCC)cc3s2)c1C	none (no result: WRN inhibitor)
CCc1ccc(/C=C2\C(=N)N3N=C(CC(=O)N4CCCCC4)SC3=NC2=O)cc1	Pol kappa inh inconclusive, Pol iota inh inconclusive
COc1ccc(-c2nc3cnc(Oc4cccc(Cl)c4)nc3n(C3CC3)c2=O)cc1	none (no result: FEN1 inh, Pol iota inh, WRN inhibitor, Pol eta inh, POLB inh)
COc1cccc(S(=O)(=O)N2CCN(c3nc(-c4cccs4)nc4ccccc34)CC2)c1	none (no result: WRN inhibitor, Pol eta inh, POLB inh)
CC[C@@]1(c2ccccc2)NC(=O)NC1=O	none (no result: FEN1 inh, Pol iota inh, WRN inhibitor, Pol eta inh, POLB inh)
O=C1C2C3C=CC(C3)C2C(=O)N1c1ncn[nH]1 (stereo not given)	Pol iota inh inconclusive, Pol eta inh inconclusive, POLB inh 40µM
O=C(O)CN1C(=O)/C(=C\c2ccccc2OCc2ccc(F)cc2)SC1=S	Pol iota inh inconclusive, Pol eta inh inconclusive, POLB inh inconclusive
O=C(O)C1CCCCC1C(=O)Nc1nc(-c2ccc(Cl)s2)cs1 (stereo not given)	Pol kappa inh inconclusive, Pol iota inh inconclusive, Pol eta inh 44.7µM, POLB inh 15.8µM
CC(C)Cn1c(N)c(C(=O)COC(=O)c2cc(-c3ccccc3)nc3ccccc23)c(=O)n(C)c1=O	none
COCCCCOc1cc2nc(N3CCCN(C)CC3)nc(NC3CCN(C)CC3)c2cc1OC	FEN1 inh 44.7µM (no result: WRN inhibitor, Pol eta inh, POLB inh)
CCOc1cccc(NC(=O)C2CC(=O)N(C)C(=Nc3cccc(OC)c3)S2)c1 (stereo not given)	Pol iota inh inconclusive (no result: WRN inhibitor)
COc1ccccc1CNC(=O)C1CCN(C2=NS(=O)(=O)C(c3ccc(C)c(C)c3)=C2C)CC1	Pol iota inh 89µM, POLB inh inconclusive (no result: WRN inhibitor)
Cc1cc(C)n(-c2nc(NC(C)C)nc(NC(C)(C)C)n2)n1	none (no result: WRN inhibitor, Pol eta inh, POLB inh)
Cc1ccccc1N1CC(c2nc3ccccc3n2Cc2ccc(Br)cc2)CC1=O (stereo not given)	none (no result: WRN inhibitor)
O=C(COc1ccc(/C=C\[N+](=O)[O-])cc1)N1CCOCC1	Pol iota inh 32µM, Pol eta inh 32µM
COc1ccc(-c2ccc(/C=C3/C(=N)N4C=CSC4=NC3=O)o2)c([N+](=O)[O-])c1	Pol iota inh inconclusive, WRN inhibitor inconclusive, Pol eta inh 20µM, POLB inh 35µM
COc1cc(NC(=O)c2ccnc(N)c2)cc(C(=O)Nc2cccc(C(F)(F)F)c2)c1	FEN1 inh inconclusive, Pol iota inh inconclusive
CC(C)C(=O)Nc1cccc(N2CCN(CCCN3C(=O)C4CCCCN4C3=O)CC2)c1 (stereo not given)	FEN1 inh inconclusive, Pol iota inh 13µM (no result: POLB inh)
C=CCn1c(SCC(=O)Nc2cc(C)on2)nnc1-c1ccccc1OC	none (no result: POLB inh)
CCCC[n+]1ccn(-c2nc3ccccc3nc2[N-]S(=O)(=O)c2ccc(Br)cc2)c1	Pol eta inh inconclusive
CN(C)CC1CC/C(=C\c2ccc(O)cc2)C1=O (stereo not given)	FEN1 inh 56µM, Pol iota inh inconclusive, WRN inhibitor 11µM, Pol eta inh inconclusive (no result: POLB inh)
N=c1c(C(=O)NCc2ccc3c(c2)OCO3)cc2c(=O)n3ccccc3nc2n1Cc1cccnc1	FEN1 inh inconclusive, Pol iota inh 40µM, Pol eta inh inconclusive, POLB inh 40µM
CCn1c(SCC(=O)N/N=C/C=C/c2ccco2)nnc1-c1ccc(OC)cc1	POLB inh 25µM
Cc1cc(C(=O)COc2ccc3ccc(=O)oc3c2)c(C)n1Cc1cccs1	POLB inh 50µM
O=C(c1ccccc1)c1ccc2n1CC[C@H]2C(=O)O	none (no result: FEN1 inh, Pol iota inh, WRN inhibitor, Pol eta inh, POLB inh)
CN(CCOc1ccc(C[C@H](Nc2ccccc2C(=O)c2ccccc2)C(=O)O)cc1)c1ccccn1	none (no result: FEN1 inh, WRN inhibitor)
O=C(OCc1nc2ccsc2c(=O)[nH]1)c1ccco1	none (no result: POLB inh)
O=C1C(=Cc2cccs2)C(=O)c2ccccc21	none
CC(C)CCC[C@@H](C)[C@H]1CC[C@H]2[C@@H]3CC[C@@H]4C[C@H](O)CC[C@]4(C)[C@H]3CC[C@]12C	none (no result: FEN1 inh, Pol iota inh, WRN inhibitor, Pol eta inh, POLB inh)
O=C(c1cc2ncc(Br)cn2n1)N1CCOCC1	none
CN(CC(=O)Nc1cccc(F)c1)C(=O)c1ccc(OCc2cn3ccccc3n2)cc1	Pol iota inh 45µM (no result: POLB inh)
CCOc1ccc(NC(=O)NNC(=O)c2cc3ccccc3cc2O)cc1	Pol iota inh 79µM, POLB inh inconclusive
CCCCC1=CC2=C(c3ccco3)C(=O)C(C)(OC(=O)c3ccc(OC)cc3)C(=O)C2=CN1Cc1ccc(OC)cc1 (stereo not given)	POLB inh 44.7µM (no result: FEN1 inh, Pol kappa inh, Pol iota inh, WRN inhibitor, Pol eta inh)
CC(C)COc1ccc(C(=O)N2CCCCC2CCN2CCOCC2)cc1 (stereo not given)	none (no result: WRN inhibitor)
COc1ccc(N2Cc3cccc(C(=O)Nc4ccc(F)cc4)c3C2=O)cc1	Pol kappa inh inconclusive, Pol iota inh inconclusive, Pol eta inh inconclusive, POLB inh 6.3µM (no result: WRN inhibitor)
COc1ccc(CCN2C(=O)CN(C3CCC(C)CC3)C(=O)C2c2ccc(OC(C)C)c(OC)c2)cc1OC (stereo not given)	none (no result: WRN inhibitor)
Cc1oc(-c2ccccc2Cl)nc1CS(=O)CC(=O)NCc1ccc(Cl)cc1 (stereo not given)	Pol iota inh 79µM!
Cc1ccc(S(=O)(=O)N2CCCC2C(=O)OCc2ccccc2)cc1 (stereo not given)	none
O=c1c2ccccc2sn1-c1cc(S(=O)(=O)N2CCOCC2)ccc1N1CCCC1	none
O=C(N/N=C/c1ccccn1)c1cc(-c2ccc3ccccc3c2)n[nH]1	FEN1 inh 45µM, Pol iota inh inconclusive, WRN inhibitor inconclusive, Pol eta inh inconclusive, POLB inh 20µM
CCOC(=O)C(=O)Nc1ccc(S(=O)(=O)Nc2ncccn2)cc1	POLB inh 89.1µM

Screening results: PubChem BioAssay, National Center for Advancing Translational Sciences (NCATS)
